# Measurements from paper PMC7862700, “An all-to-all approach to the identification of sequence-specific readers for epigenetic DNA modifications on cytosine”.
# Assays:
# Assay in all cases: DAPPL (digital affinity profiling via proximity ligation, sequencing); 10 mM Tris-HCl pH 7.5, 50 mM NaCl, 1 mM DTT, 4% glycerol, room temperature, 30 min; GST-TFs on glutathione beads, 16-mer random dsDNA library, 0.1% formaldehyde crosslink after washing; high values mean tight binding
# [1] = target: T1, FLI1 (Homo sapiens, UniProt Q01543 1-452); conditions: protein: recombinant; tags: N-terminal GST; dsDNA, one strand shown
# T1 sequence: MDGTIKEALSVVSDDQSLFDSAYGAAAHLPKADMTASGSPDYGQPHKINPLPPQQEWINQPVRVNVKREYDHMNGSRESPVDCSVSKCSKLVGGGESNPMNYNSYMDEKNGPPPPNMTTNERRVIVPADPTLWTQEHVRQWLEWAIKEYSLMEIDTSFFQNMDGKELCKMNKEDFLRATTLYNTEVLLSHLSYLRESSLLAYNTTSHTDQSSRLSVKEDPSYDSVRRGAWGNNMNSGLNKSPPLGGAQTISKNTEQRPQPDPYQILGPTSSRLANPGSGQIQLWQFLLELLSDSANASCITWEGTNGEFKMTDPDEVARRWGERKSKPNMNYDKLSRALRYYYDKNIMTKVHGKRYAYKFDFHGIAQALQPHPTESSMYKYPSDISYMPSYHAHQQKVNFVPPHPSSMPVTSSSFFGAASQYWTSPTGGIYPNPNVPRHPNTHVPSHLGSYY
# How it was run: (§1)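 A tag-only sample was pooled with DNA-barcoded human transcription factors that had been expressed in yeast as GST fusions and captured on glutathione beads. The pools were incubated for 30 min at room temperature with 200 nmole of a random double-stranded 16-mer DNA library in Tris/NaCl/DTT/glycerol buffer, then washed, crosslinked with 0.1% formaldehyde, proximity-ligated (BsaI/T4 ligase, 1 h, 37 °C), PCR-amplified and sequenced on an Illumina NextSeq500. Binding signal is each hexamer's read frequency for a factor divided by its frequency for the tag-only sample.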
# [2] = target: T2, ELK1 (Homo sapiens, UniProt P19419 1-428); conditions: protein: recombinant; tags: N-terminal GST; dsDNA, one strand shown
# T2 sequence: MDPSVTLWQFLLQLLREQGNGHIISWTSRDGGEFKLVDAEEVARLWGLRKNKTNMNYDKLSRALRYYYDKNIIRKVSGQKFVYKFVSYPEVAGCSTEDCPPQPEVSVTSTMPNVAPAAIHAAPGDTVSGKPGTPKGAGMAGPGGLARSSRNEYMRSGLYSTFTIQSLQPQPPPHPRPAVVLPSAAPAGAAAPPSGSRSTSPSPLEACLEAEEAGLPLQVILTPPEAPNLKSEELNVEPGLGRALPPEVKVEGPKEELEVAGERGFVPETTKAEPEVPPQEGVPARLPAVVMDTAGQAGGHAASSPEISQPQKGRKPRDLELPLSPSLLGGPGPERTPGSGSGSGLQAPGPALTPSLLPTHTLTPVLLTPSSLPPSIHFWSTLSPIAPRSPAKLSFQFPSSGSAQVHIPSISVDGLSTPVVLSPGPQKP
# How it was run: as §1
# [3] = target: T3, GABPA (Homo sapiens, UniProt Q06546 1-454); conditions: protein: recombinant; tags: N-terminal GST; dsDNA, one strand shown
# T3 sequence: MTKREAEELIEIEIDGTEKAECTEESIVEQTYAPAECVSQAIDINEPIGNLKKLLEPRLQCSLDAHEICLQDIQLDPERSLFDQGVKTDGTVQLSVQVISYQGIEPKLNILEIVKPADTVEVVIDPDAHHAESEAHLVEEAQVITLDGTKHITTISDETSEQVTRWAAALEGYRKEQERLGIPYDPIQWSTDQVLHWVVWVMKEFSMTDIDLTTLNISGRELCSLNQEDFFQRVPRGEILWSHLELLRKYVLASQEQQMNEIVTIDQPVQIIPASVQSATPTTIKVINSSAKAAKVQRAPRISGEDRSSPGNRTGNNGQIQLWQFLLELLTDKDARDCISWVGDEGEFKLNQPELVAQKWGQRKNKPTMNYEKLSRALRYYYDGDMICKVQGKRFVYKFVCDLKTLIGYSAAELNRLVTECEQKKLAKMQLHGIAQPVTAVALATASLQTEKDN
# How it was run: as §1
# [4] = target: T4, ERG (Homo sapiens, UniProt P11308 1-479); conditions: protein: recombinant; tags: N-terminal GST; dsDNA, one strand shown
# T4 sequence: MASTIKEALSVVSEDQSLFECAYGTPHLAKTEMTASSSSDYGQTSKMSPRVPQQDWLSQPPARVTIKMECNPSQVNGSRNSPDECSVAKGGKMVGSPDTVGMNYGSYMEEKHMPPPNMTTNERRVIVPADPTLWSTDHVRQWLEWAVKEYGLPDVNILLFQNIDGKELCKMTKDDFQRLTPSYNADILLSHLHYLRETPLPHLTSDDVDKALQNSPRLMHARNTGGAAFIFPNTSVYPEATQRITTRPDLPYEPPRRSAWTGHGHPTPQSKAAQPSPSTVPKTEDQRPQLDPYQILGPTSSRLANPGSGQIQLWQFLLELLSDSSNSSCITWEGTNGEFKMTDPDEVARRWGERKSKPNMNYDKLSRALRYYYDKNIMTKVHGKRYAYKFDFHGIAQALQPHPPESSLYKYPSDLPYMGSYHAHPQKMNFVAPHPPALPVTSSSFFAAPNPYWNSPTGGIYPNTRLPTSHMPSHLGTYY
# How it was run: as §1
# [5] = target: ELF1 (Homo sapiens, UniProt P32519 1-619); conditions: protein: recombinant; tags: N-terminal GST; dsDNA, one strand shown
# How it was run: as §1
# [6] = target: T5, EHF (Homo sapiens, UniProt Q9NZC4 1-300); conditions: protein: recombinant; tags: N-terminal GST; dsDNA, one strand shown
# T5 sequence: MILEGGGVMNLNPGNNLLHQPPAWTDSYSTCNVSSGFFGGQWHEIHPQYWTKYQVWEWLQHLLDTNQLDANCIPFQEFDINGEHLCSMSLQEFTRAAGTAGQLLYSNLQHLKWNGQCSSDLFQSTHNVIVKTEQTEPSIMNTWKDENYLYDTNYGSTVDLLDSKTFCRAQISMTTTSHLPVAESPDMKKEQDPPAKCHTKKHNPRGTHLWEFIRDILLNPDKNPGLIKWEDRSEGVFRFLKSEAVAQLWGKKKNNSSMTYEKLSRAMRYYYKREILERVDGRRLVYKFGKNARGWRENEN
# How it was run: as §1
# [7] = target: SPI1 (Homo sapiens, UniProt P17947 1-270); conditions: protein: recombinant; tags: N-terminal GST; dsDNA, one strand shown
# How it was run: as §1
# [8] = target: SPIB (Homo sapiens, UniProt Q01892 1-262); conditions: protein: recombinant; tags: N-terminal GST; dsDNA, one strand shown
# How it was run: as §1
# [9] = target: T6, ELK3 (Homo sapiens, UniProt P41970 1-407); conditions: protein: recombinant; tags: N-terminal GST; dsDNA, one strand shown
# T6 sequence: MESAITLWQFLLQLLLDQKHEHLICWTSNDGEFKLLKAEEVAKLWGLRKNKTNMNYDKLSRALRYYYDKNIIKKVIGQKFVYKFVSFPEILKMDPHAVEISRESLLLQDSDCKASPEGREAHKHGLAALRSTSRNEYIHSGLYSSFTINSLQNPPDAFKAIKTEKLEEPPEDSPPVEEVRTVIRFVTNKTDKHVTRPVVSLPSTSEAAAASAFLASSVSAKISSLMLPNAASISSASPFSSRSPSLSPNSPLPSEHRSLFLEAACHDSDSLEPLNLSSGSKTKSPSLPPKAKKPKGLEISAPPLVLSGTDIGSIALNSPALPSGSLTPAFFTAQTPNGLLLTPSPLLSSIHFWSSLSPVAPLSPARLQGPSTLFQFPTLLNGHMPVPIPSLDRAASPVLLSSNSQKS
# How it was run: as §1
# [10] = target: T7, FEV (Homo sapiens, UniProt Q99581 1-238); conditions: protein: recombinant; tags: N-terminal GST; dsDNA, one strand shown
# T7 sequence: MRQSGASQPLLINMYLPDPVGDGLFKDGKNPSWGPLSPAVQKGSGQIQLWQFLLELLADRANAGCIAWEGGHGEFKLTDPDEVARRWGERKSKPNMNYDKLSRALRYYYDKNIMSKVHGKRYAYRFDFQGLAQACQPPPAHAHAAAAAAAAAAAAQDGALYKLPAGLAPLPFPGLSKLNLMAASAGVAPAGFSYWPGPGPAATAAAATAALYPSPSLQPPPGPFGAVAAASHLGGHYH
# How it was run: as §1
# [11] = target: ETV5 (Homo sapiens, UniProt P41161 1-510); conditions: protein: recombinant; tags: N-terminal GST; dsDNA, one strand shown
# How it was run: as §1
# [12] = target: HSF1 (Homo sapiens, UniProt Q00613 1-529); conditions: protein: recombinant; tags: N-terminal GST; chain copies: 3; dsDNA, one strand shown
# How it was run: as §1
# [13] = target: T8, SPIC (Homo sapiens, UniProt Q8N5J4 1-248); conditions: protein: recombinant; tags: N-terminal GST; dsDNA, one strand shown
# T8 sequence: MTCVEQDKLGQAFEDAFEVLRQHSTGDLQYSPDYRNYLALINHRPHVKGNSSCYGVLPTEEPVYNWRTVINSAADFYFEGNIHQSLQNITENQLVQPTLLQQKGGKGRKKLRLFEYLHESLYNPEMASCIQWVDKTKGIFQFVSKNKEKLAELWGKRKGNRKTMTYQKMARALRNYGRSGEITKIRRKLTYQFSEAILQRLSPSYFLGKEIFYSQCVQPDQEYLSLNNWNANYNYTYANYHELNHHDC
# How it was run: as §1
# [14] = target: ELF4 (Homo sapiens, UniProt Q99607 1-663); conditions: protein: recombinant; tags: N-terminal GST; dsDNA, one strand shown
# How it was run: as §1
# [15] = target: T9, ELK4 (Homo sapiens, UniProt P28324-2 1-405); conditions: protein: recombinant; tags: N-terminal GST; dsDNA, one strand shown
# T9 sequence: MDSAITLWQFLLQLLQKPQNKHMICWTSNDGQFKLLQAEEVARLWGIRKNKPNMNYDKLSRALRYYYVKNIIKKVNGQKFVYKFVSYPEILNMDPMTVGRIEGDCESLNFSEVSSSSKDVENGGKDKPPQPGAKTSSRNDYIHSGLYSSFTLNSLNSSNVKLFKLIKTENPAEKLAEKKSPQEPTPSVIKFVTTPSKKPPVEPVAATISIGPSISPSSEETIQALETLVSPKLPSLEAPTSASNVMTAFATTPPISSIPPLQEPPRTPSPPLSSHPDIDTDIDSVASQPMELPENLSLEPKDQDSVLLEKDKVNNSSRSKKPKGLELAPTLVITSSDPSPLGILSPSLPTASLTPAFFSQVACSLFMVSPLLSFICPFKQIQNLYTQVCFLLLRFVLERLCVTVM
# How it was run: as §1
# [16] = target: T10, ETV2 (Homo sapiens, UniProt O00321 1-342); conditions: protein: recombinant; tags: N-terminal GST; dsDNA, one strand shown
# T10 sequence: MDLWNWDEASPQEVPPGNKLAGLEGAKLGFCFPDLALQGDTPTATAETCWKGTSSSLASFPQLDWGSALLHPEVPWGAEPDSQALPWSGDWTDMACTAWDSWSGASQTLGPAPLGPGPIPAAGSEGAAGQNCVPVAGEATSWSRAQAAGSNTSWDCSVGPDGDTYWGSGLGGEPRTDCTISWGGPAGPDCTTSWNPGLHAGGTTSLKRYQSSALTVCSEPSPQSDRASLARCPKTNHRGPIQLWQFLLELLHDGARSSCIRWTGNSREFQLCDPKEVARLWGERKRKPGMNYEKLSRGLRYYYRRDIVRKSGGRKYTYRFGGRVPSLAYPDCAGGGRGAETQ
# How it was run: as §1
# [17] = target: T11, ELF3 (Homo sapiens, UniProt P78545 1-371); conditions: protein: recombinant; tags: N-terminal GST; dsDNA, one strand shown
# T11 sequence: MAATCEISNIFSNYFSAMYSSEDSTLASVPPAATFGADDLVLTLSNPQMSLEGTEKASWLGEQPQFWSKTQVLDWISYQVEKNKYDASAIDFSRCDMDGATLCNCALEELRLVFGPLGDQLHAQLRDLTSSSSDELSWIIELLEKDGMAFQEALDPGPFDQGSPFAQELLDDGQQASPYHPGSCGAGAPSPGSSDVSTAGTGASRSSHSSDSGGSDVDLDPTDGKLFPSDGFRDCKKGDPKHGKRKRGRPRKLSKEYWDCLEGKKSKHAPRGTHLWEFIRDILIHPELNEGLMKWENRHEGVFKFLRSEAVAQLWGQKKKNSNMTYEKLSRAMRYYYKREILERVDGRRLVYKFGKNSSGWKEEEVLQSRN
# How it was run: as §1
# [18] = target: CRX (Homo sapiens, UniProt O43186 1-299); conditions: protein: recombinant; tags: N-terminal GST; dsDNA, one strand shown
# How it was run: as §1
# [19] = target: ETV1 (Homo sapiens, UniProt P50549 1-477); conditions: protein: recombinant; tags: N-terminal GST; dsDNA, one strand shown
# How it was run: as §1
# ELF4, sequence (Q99607 whole entry): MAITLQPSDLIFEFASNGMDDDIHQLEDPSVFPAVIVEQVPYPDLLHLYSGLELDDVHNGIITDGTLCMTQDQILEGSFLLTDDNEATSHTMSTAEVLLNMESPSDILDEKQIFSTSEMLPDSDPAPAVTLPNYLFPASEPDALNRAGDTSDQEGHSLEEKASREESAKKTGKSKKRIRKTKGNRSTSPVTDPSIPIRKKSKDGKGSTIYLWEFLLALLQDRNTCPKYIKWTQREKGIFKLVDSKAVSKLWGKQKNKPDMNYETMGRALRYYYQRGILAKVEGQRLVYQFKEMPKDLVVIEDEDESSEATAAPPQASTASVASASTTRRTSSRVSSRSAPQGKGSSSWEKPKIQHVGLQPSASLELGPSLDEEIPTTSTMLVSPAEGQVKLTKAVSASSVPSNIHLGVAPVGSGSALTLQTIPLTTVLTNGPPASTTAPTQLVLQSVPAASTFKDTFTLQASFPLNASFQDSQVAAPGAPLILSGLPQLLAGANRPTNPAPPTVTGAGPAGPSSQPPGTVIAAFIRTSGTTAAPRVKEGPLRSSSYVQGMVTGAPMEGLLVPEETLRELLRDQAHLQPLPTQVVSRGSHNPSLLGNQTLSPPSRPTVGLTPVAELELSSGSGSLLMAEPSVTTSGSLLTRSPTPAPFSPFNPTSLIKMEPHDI
# CRX, sequence (O43186 whole entry): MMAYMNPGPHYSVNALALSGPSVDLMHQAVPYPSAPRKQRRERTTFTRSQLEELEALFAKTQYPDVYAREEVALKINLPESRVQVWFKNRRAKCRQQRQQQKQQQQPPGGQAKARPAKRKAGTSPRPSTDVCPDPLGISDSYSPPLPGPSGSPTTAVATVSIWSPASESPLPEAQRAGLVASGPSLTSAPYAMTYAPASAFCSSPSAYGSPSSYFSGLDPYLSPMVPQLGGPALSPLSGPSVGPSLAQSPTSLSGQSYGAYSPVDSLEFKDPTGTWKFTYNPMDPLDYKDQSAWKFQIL
# HSF1, sequence (Q00613 whole entry): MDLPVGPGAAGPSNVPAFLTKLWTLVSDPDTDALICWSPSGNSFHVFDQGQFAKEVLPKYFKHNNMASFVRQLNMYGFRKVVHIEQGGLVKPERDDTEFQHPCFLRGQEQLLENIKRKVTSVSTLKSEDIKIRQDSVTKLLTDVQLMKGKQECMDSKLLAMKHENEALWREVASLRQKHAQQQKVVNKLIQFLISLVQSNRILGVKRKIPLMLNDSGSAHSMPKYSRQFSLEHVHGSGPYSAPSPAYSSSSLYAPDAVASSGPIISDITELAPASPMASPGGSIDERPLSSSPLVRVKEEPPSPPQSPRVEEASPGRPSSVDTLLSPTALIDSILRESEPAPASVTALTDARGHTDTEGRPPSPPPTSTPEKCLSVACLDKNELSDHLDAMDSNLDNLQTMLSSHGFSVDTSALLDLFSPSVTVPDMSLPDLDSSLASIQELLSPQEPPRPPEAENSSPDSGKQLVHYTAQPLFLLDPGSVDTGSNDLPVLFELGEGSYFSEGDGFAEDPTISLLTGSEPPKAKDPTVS
# ETV5, sequence (P41161 whole entry): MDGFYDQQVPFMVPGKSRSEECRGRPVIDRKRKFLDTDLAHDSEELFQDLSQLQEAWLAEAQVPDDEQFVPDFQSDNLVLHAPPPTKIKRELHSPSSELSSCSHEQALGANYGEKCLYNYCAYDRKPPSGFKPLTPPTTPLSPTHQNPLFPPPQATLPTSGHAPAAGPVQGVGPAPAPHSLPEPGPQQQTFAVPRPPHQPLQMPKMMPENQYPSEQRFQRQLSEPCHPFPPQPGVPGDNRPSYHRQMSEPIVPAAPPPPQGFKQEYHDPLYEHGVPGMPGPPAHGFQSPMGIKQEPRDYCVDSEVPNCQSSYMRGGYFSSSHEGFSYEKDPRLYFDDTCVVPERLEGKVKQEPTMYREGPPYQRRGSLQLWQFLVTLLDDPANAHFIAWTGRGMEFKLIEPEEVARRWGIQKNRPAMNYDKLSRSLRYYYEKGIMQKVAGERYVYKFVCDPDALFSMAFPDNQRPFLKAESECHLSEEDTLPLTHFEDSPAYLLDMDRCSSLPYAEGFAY
# SPIB, sequence (Q01892 whole entry): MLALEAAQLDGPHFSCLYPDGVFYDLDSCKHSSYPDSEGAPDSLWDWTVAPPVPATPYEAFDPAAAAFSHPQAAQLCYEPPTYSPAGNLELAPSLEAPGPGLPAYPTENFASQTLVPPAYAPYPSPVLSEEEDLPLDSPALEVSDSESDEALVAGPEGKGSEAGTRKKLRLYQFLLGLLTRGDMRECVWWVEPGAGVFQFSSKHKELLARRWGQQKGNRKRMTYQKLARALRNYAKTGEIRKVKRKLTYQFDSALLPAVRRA
# ETV1, sequence (P50549 whole entry): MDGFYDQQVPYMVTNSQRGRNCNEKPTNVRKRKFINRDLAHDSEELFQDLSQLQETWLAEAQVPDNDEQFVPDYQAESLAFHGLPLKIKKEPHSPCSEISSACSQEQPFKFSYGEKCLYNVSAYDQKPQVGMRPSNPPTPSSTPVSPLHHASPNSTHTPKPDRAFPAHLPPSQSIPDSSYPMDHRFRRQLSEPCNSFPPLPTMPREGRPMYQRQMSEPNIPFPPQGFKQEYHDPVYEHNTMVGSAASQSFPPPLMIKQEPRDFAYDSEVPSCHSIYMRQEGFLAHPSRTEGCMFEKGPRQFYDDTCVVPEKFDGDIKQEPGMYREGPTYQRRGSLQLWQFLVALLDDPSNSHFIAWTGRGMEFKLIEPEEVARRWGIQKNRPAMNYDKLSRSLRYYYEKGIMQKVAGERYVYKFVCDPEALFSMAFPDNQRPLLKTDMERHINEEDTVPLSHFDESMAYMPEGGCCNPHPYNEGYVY
# ELF1, sequence (P32519 whole entry): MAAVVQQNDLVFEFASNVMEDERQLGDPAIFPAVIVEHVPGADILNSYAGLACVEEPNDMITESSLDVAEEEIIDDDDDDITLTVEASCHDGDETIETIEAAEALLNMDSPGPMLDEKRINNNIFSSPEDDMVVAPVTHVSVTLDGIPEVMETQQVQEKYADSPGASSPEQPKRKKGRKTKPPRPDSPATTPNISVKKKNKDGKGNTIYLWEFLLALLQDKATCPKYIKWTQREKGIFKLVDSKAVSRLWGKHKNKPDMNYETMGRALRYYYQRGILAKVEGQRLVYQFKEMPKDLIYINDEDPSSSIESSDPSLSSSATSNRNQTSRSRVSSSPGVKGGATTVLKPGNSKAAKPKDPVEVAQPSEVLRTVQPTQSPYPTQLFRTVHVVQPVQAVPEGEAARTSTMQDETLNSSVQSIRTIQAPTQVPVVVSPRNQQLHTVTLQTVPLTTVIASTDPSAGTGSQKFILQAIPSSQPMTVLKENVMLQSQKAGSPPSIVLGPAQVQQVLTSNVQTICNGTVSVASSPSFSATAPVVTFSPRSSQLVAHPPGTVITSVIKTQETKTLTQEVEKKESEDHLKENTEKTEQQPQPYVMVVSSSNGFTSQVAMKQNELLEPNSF
sequence,measurement,setting,value
GGCTCT,binding signal,[1],"1.15 fold enrichment (6-mer frequency, TF over GST control)"
same,binding signal,[2],"1.23 fold enrichment (6-mer frequency, TF over GST control)"
same,binding signal,[3],"1.23 fold enrichment (6-mer frequency, TF over GST control)"
same,binding signal,[4],"1.26 fold enrichment (6-mer frequency, TF over GST control)"
same,binding signal,[5],"1.29 fold enrichment (6-mer frequency, TF over GST control)"
same,binding signal,[6],"1.27 fold enrichment (6-mer frequency, TF over GST control)"
same,binding signal,[7],"1.18 fold enrichment (6-mer frequency, TF over GST control)"
same,binding signal,[8],"1.26 fold enrichment (6-mer frequency, TF over GST control)"
same,binding signal,[9],"1.42 fold enrichment (6-mer frequency, TF over GST control)"
same,binding signal,[10],"1.35 fold enrichment (6-mer frequency, TF over GST control)"
same,binding signal,[11],"1.19 fold enrichment (6-mer frequency, TF over GST control)"
same,binding signal,[12],"1.32 fold enrichment (6-mer frequency, TF over GST control)"
same,binding signal,[13],"1.34 fold enrichment (6-mer frequency, TF over GST control)"
same,binding signal,[14],"1.37 fold enrichment (6-mer frequency, TF over GST control)"
same,binding signal,[15],"1.22 fold enrichment (6-mer frequency, TF over GST control)"
same,binding signal,[16],"1.4 fold enrichment (6-mer frequency, TF over GST control)"
same,binding signal,[17],"1.44 fold enrichment (6-mer frequency, TF over GST control)"
same,binding signal,[18],"1.27 fold enrichment (6-mer frequency, TF over GST control)"
same,binding signal,[19],"1.42 fold enrichment (6-mer frequency, TF over GST control)"
